# Test results: ChEMBL document CHEMBL2218924, “A broad activity screen in support of a chemogenomic map for kinase signalling research and drug discovery” (Biochem J, 2013)
# Assays:
# [1] = target: T1, Serine/threonine-protein kinase TBK1 (Homo sapiens) (UniProt Q9UHD2); details: at 10 µM
# T1 sequence (whole entry): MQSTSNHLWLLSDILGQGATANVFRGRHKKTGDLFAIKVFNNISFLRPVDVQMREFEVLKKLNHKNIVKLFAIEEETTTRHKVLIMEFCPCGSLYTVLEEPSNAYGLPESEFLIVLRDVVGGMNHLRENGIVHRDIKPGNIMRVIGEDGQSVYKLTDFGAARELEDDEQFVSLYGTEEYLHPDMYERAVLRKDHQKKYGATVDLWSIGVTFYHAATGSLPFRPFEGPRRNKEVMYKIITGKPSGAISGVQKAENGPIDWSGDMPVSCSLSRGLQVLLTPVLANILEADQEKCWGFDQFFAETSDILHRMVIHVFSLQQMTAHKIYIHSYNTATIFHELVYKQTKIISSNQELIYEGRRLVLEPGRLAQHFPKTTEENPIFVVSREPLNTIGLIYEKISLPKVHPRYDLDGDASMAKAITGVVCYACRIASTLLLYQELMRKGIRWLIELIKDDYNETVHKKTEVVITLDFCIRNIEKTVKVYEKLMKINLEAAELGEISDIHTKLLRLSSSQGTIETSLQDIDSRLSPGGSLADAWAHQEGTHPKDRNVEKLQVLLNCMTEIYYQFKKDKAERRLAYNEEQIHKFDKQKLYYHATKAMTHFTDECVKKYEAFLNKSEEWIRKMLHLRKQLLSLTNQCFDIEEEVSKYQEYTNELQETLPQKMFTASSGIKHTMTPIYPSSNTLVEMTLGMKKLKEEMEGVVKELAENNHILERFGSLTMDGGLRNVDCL
# [2] = target: T2, TGF-beta receptor type-1 (Homo sapiens) (UniProt P36897); details: at 1 µM
# T2 sequence (whole entry): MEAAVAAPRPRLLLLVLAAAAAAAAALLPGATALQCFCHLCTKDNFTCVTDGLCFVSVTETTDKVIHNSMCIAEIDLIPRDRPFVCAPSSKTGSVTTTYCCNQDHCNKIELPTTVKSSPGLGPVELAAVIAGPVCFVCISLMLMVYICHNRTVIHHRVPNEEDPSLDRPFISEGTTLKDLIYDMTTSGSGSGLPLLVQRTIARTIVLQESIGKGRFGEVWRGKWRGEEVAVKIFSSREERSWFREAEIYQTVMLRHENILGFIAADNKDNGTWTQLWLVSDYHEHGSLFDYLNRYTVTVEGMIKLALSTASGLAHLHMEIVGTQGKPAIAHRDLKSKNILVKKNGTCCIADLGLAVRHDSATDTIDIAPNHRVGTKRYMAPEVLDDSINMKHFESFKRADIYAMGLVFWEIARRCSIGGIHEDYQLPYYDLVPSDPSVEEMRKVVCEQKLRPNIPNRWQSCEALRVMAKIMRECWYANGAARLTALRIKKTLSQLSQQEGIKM
# [3] = target: T2, TGF-beta receptor type-1 (Homo sapiens); details: at 10 µM
# [4] = target: Insulin-like growth factor 1 receptor (Homo sapiens) (UniProt P08069); details: at 1 µM
# [5] = target: Insulin-like growth factor 1 receptor (Homo sapiens) (UniProt P08069); details: at 10 µM
# [6] = target: T3, Inhibitor of nuclear factor kappa-B kinase subunit alpha (Homo sapiens) (UniProt O15111); details: at 1 µM
# T3 sequence (whole entry): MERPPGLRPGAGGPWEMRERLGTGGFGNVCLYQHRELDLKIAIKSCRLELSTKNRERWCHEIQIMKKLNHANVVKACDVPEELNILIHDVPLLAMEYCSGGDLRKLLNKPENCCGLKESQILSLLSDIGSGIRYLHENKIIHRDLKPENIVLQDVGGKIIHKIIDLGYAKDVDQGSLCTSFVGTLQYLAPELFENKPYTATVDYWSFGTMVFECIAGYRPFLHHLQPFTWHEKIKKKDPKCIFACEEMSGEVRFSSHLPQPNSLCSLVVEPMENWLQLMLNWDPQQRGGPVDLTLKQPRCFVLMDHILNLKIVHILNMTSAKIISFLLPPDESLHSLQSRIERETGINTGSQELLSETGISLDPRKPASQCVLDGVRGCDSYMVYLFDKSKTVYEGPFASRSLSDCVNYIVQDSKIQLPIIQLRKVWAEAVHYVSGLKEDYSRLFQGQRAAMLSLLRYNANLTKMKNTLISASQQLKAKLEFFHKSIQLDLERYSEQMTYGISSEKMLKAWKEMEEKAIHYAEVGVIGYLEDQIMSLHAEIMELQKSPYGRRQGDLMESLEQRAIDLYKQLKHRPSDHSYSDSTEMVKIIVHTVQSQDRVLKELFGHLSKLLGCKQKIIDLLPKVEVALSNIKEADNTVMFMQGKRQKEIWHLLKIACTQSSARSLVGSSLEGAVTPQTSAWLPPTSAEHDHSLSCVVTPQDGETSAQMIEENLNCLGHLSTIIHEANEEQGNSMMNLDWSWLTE
# [7] = target: T3, Inhibitor of nuclear factor kappa-B kinase subunit alpha (Homo sapiens); details: at 10 µM
# [8] = target: T4, Inhibitor of nuclear factor kappa-B kinase subunit beta (Homo sapiens) (UniProt O14920); details: at 1 µM
# T4 sequence (whole entry): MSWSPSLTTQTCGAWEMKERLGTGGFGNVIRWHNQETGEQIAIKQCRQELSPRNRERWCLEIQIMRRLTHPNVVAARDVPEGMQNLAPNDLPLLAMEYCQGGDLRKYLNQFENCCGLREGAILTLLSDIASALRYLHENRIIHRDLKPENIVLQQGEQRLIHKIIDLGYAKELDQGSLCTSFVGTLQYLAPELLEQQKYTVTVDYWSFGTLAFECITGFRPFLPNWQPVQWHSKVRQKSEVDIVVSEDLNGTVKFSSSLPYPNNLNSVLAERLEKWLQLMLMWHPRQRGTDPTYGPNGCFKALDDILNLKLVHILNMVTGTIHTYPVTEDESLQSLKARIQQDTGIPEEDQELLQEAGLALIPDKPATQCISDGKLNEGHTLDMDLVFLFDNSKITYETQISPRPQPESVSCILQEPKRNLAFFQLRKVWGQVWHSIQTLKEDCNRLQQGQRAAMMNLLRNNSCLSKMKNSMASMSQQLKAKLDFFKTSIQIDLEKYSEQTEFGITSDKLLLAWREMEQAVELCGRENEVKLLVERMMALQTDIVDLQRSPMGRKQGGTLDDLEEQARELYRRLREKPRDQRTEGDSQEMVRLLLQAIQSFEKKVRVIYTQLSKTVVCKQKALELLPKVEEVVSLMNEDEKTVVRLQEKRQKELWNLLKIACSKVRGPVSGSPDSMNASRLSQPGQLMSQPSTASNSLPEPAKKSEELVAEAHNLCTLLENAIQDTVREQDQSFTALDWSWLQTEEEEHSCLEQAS
# [9] = target: T4, Inhibitor of nuclear factor kappa-B kinase subunit beta (Homo sapiens); details: at 10 µM
# [10] = target: Insulin receptor (Homo sapiens) (UniProt P06213); details: at 1 µM
# Chain of Insulin receptor (Homo sapiens) (P06213 28-758 limits assumed): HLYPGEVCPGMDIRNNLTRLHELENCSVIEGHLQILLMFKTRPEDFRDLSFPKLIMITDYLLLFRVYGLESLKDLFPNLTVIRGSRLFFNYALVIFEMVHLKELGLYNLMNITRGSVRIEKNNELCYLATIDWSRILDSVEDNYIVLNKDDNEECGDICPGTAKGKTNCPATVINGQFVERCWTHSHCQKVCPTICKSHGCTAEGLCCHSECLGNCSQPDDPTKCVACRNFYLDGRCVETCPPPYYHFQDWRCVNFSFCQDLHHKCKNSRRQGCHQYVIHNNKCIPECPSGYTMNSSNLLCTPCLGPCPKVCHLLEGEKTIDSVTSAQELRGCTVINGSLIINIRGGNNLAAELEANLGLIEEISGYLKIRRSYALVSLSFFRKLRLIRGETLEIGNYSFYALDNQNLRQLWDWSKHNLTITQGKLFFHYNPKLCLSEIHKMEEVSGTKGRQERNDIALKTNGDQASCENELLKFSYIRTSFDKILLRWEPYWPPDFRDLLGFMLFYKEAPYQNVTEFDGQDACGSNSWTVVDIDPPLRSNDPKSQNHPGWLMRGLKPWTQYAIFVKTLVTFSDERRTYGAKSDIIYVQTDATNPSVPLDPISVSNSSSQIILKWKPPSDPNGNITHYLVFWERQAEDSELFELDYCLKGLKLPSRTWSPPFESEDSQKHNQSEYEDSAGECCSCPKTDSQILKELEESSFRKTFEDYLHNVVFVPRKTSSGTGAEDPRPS
# Chain of Insulin receptor (Homo sapiens) (P06213 763-1382 limits assumed): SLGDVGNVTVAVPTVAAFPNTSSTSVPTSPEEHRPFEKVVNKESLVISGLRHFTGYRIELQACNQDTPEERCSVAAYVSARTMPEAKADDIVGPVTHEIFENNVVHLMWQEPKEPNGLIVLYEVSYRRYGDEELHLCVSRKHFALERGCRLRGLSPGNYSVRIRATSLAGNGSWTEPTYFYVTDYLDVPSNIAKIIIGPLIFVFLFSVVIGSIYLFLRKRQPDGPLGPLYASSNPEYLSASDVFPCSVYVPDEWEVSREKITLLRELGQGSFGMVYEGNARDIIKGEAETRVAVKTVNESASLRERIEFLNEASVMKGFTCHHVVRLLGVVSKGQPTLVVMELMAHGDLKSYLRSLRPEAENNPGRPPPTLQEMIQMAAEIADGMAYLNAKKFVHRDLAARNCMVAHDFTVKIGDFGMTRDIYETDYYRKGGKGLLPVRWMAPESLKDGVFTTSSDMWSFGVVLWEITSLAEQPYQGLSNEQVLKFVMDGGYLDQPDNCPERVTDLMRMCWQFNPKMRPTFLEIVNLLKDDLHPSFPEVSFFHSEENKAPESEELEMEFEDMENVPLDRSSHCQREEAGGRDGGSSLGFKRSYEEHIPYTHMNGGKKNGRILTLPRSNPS
# Chain of Insulin-like growth factor 1 receptor (Homo sapiens) (P08069 31-736 limits assumed): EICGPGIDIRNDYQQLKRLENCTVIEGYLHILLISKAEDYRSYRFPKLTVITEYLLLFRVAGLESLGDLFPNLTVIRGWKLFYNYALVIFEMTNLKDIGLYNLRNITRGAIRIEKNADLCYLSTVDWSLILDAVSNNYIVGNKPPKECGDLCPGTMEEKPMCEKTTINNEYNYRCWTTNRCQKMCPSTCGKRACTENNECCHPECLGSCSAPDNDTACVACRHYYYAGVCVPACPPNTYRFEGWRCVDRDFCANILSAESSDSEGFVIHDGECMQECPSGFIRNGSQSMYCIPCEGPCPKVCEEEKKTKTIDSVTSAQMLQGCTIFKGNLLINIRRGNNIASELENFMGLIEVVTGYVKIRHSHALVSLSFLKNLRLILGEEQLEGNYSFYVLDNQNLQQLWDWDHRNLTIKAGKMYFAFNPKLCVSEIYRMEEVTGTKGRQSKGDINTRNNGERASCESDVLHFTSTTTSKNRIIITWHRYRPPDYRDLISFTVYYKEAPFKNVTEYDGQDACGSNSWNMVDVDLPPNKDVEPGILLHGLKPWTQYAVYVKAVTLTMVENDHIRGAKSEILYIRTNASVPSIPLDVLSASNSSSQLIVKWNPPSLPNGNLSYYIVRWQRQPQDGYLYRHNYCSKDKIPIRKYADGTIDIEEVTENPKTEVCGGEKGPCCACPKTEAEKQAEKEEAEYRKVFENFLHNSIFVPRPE
# Chain of Insulin-like growth factor 1 receptor (Homo sapiens) (P08069 741-1367 limits assumed): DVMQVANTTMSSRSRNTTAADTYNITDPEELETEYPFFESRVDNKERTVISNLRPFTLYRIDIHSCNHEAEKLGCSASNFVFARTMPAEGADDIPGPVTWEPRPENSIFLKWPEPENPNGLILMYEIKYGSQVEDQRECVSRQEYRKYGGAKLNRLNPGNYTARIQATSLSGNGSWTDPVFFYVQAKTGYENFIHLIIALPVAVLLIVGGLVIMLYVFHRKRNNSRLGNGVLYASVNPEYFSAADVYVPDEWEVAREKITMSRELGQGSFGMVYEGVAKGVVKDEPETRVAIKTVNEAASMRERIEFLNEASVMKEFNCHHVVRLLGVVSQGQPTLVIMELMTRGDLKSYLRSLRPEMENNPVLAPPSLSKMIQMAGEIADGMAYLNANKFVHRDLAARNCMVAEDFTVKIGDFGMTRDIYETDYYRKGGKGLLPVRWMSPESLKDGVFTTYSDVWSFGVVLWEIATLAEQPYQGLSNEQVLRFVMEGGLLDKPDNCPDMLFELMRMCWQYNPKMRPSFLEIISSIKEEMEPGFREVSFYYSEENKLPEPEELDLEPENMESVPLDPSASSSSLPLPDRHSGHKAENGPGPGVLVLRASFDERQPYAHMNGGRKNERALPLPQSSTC
smiles,measurement,setting,value
Oc1ccc(-c2nc(-c3ccc(F)cc3)c(-c3ccncc3)[nH]2)cc1,residual activity,[1],85%
same,residual activity,[2],100%
same,residual activity,[3],40%
same,residual activity,[4],122%
same,residual activity,[5],123%
same,residual activity,[6],90%
same,residual activity,[7],59%
same,residual activity,[8],120%
same,residual activity,[9],91%
same,residual activity,[10],136%
